Measured values reported in PubChem BioAssay (Tox21).
Inconclusive results are not listed. Activity calls are given as the source filed them. Calls follow the shape of the dose curve; as a rule, active = well fitted cell-killing curve with a large enough effect in the repeat runs; inconclusive = weak or mixed curves; inactive = flat fitted curve, though single readings scatter.

Test: qHTS RealTime-Glo MT Cell Viability Assay in HepG2 cells - 16 hour (AID 1224885); also: nearly all actives have a fitted effect of over 50% in size
Conditions: RealTime-Glo luminescence; series mostly up to 76.8 µM
Source text: U.S. Tox21 Program National Center for Advancing Translational Sciences [NCATS] NIH Chemical Genomics Center [NCGC] U.S. Environmental Protection Agency [EPA] National Institutes of Environmental Health Sciences [NIEHS] National Toxicology Program [NTP] U.S. Food and Drug Administration [FDA] Tox21 Assay Overview: Measure of cell viability is critical in the cell-base assay. Analysis of cell viability is necessary for the characterization of cell responses to cytotoxic drugs and environmental stress. A RealTime-Glo MT Cell Viability Assay to monitor cell viability in real time of continues cell culture during 40 hours of compound treatment was used to screen Tox21 10K library compounds in HepG2 cells. The RealTime-Glo MT Cell Viability Assay is a nonlytic, homogeneous, bioluminescent method to measure cell viability in real time using a simple, plate-based method. The assay involves adding NanoLuc luciferase and a cell-permeant prosubstrate to cells in culture. Viable cells reduce the proprietary prosubstrate to generate a substrate for NanoLuc luciferase. This substrate diffuses from cells into the surrounding culture medium, where it is rapidly used by the NanoLuc Enzyme to produce a luminescent signal. The signal correlates with the number of viable cells, making the assay well suited for cytotoxicity studies.
Tox21 Assay Protocol Summary: The mixture of HepG2 cell suspension and reagents were dispensed at 600cells/6 ul/well in 1536-well tissue culture treated black solid bottom plates using a Multidrop dispenser. After the assay plates were incubated at a 37 C/5% CO2 incubator for 5 hours, 23 nL of compounds dissolved in DMSO, positive and negative controls was transferred to the assay plate by a pintool work station. The plates were incubated at 37 C for 40 hours. The luminescence intensity were measured at 0h, 8h, 16h, 24h, 32h and 40h time points using ViewLux plate reader during compound treatment.
% is scaled to controls: 0 for no effect and ±100 for the full control effect.

Which outcome does the source give for `CC(CC(=O)O)CC(C)(C)C` (stereo not given) here?
Its outcome is “inactive”.

With `CC(C)(c1ccc(Oc2ccc3c(c2)C(=O)OC3=O)cc1)c1ccc(Oc2ccc3c(c2)C(=O)OC3=O)cc1` as the compound, how does the outcome read?
Its outcome is “inactive”.

With `NS(=O)(=O)c1cc2c(cc1Cl)NC(CC1CCCC1)NS2(=O)=O` (stereo not given) as the compound, how does the outcome read?
The outcome was “inactive”.

Which outcome does the source give for `Nc1ccc(S(=O)(=O)NC(=O)c2ccccc2)cc1` here?
The outcome was “inactive”.

With `CCOC(=O)OCC/C(SC(=O)OCC)=C(\C)N(C=O)Cc1cnc(C)nc1N` as the compound, how does the outcome read?
The outcome was “inactive”.

With `C=CC(C)(O)CC/C=C(\C)CC` (stereo not given) as the compound, how does the outcome read?
Its outcome is “inactive”.

With `C=C[C@@H](C)CCC=C(C)C` as the compound, how does the outcome read?
The outcome was “inactive”.

Which outcome does the source give for `O=C(COCCOCCOCC(=O)Nc1c(I)cc(I)c(C(=O)O)c1I)Nc1c(I)cc(I)c(C(=O)O)c1I` here?
Its outcome is “inactive”.

With `O=C(O)Cc1cccc(-c2cc(CCCCCCc3ccc(O[C@H]4O[C@H](CO)[C@@H](O)[C@H](O)[C@@H]4O)c(-c4cccc(CC(=O)O)c4)c3)ccc2O[C@H]2O[C@H](CO)[C@@H](O)[C@H](O)[C@@H]2O)c1` as the compound, how does the activity change, negative = cytotoxic read?
Its activity change, negative = cytotoxic is 17.8% [at 0.29 µM] (inactive).

Which outcome does the source give for `Nc1ccc(S(=O)(=O)Nc2ccccn2)cc1` here?
Its outcome is “inactive”.

Which outcome does the source give for `Cc1ccccc1C(=O)N1CC/C(=N\OS(=O)(=O)O)c2ccc(Cl)cc21` here?
The outcome was “inactive”.

Which outcome does the source give for `CC(C)SCc1ccco1` here?
Its outcome is “inactive”.

Which outcome does the source give for `O=C1OC(=O)c2cc(Oc3ccc4c(c3)C(=O)OC4=O)ccc21` here?
Its outcome is “inactive”.

With `N#CCCOCCOCCC#N` as the compound, how does the outcome read?
Its outcome is “inactive”.

With `CN[C@@H]1[C@@H](O)[C@@H](O[C@@H]2[C@H](O)[C@H](O[C@H]3OC(CN)=CC[C@H]3N)[C@@H](N)C[C@H]2N)OCC1(C)O` (stereo not given in full) as the compound, how does the outcome read?
The outcome was “inactive”.

With `O=C(O)/C=C/c1ccccc1` as the compound, how does the outcome read?
Its outcome is “inactive”.

For `C[C@@H]1C[C@H]2[C@@H]3C[C@H](F)C4=CC(=O)C=C[C@]4(C)[C@@]3(F)[C@@H](O)C[C@]2(C)[C@@]1(O)C(=O)CO`, which outcome is on record?
The outcome was “inactive”.

With `COc1ccc(N=Nc2cc(C)c(N=Nc3ccc(S(=O)(=O)O)cc3)cc2OC)cc1` as the compound, how does the outcome read?
The outcome was “inactive”.

With `C[CH2][Ge]([Cl])([CH2]C)[CH2]C` as the compound, how does the outcome read?
The outcome was “inactive”.

Which outcome does the source give for `FC(F)(F)c1ccc(Cl)cc1Cl` here?
Its outcome is “inactive”.

Which outcome does the source give for `C=CCOCC(O)CCl` (stereo not given) here?
The outcome was “inactive”.

For `CC(=O)OCCCc1ccccc1`, which outcome is on record?
Its outcome is “inactive”.

With `CCNC(=O)NCCCOc1cccc(CN2CCCCC2)c1` as the compound, how does the outcome read?
The outcome was “inactive”.

With `Cc1nc([N+](=O)[O-])cn1-c1ccc([N+](=O)[O-])cc1` as the compound, how does the outcome read?
Its outcome is “inactive”.

With `SCCSCCS` as the compound, how does the outcome read?
The outcome was “inactive”.

For `CNC(=O)C(c1ccccc1)c1ccccc1`, which outcome is on record?
The outcome was “inactive”.

For `O=S(=O)(O)CCO`, which outcome is on record?
The outcome was “inactive”.

For `CCN1CN(CC)CN(CC)C1`, which outcome is on record?
The outcome was “inactive”.

Which outcome does the source give for `Cc1ncc([N+](=O)[O-])n1CC(O)CCl` (stereo not given) here?
Its outcome is “inactive”.

For `BrC/C=C/CBr`, which activity change, negative = cytotoxic is on record?
Its activity change, negative = cytotoxic is 4.65% [at 15.8 µM] (inactive).

With `CCOc1ccc(NC(=O)OC(C)C)cc1OCC` as the compound, how does the outcome read?
Its outcome is “inactive”.

With `CN[C@@H]1[C@H](O)[C@H](NC)[C@H]2O[C@@]3(O)C(=O)C[C@@H](C)O[C@H]3O[C@@H]2[C@H]1O` as the compound, how does the outcome read?
The outcome was “inactive”.

For `CCCCC(C)C(=O)O` (stereo not given), which outcome is on record?
The outcome was “inactive”.

For `CCCCCCCC[Si](OCC)(OCC)OCC`, which outcome is on record?
The outcome was “inactive”.

Which outcome does the source give for `CCN(CCC#N)c1ccccc1` here?
Its outcome is “inactive”.

With `COC(=O)CCC(=O)O` as the compound, how does the outcome read?
Its outcome is “inactive”.

With `CC(=O)N(CC(O)CO)c1c(I)c(C(=O)NCC(O)CO)c(I)c(C(=O)NCC(O)CO)c1I` (stereo not given) as the compound, how does the outcome read?
Its outcome is “inactive”.

With `O=C(Nc1cccc(C2=NCCN2)c1)Nc1cccc(C2=NCCN2)c1` as the compound, how does the activity change, negative = cytotoxic read?
Its activity change, negative = cytotoxic is 0.713% [at 15.8 µM] (inactive).

For `Cc1ccc2c(c1)c1c3n2CCNC3CCC1` (stereo not given), which outcome is on record?
Its outcome is “inactive”.

With `CC(C)C(=O)c1ccccc1` as the compound, how does the outcome read?
The outcome was “inactive”.
